LmPK inhibitor: LmPK (Leishmania mexicana) enzyme inhibition. Potency, µM (top dose mostly 57.5 µM), hits mostly inhibitors. purified LmPK, Kinase-Glo ATP luminescence, 1 h. AID 1721. Q27686. hit rate 0.37% among 290,000
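Purified LmPK (0.1 nM) converted ADP (0.1 mM) to ATP with PEP (0.5 mM) in imidazole buffer pH 7.2 with KCl and MgCl2, 1 h at room temperature. ATP was read by Kinase-Glo luminescence; data normalized to uninhibited and no-enzyme controls.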
FBPA Giardia inh: Giardia lamblia aldolase inhibition | A8B2U2 | purified Giardia FBPA | Potency, µM (top dose mostly 59.6 µM), usual class: inhibitors | hit rate 0.71% among 290,000; note: nearly all actives have a fitted effect of over 55% in size
Target sequence (A8B2U2 whole entry, looked up): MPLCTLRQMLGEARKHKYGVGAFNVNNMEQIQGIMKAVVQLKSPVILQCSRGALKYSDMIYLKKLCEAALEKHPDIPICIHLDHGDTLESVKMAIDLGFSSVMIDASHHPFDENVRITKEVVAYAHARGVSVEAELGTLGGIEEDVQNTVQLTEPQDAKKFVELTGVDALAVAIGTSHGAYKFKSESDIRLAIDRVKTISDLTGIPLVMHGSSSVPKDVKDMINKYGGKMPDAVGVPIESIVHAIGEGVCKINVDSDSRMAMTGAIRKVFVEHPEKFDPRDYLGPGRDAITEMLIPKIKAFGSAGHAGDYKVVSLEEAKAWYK
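40 nM FBPA preincubated 10 min at RT with compound (up to 57.5 uM final), then substrate plus GAPDH/TPI/NAD/arsenate coupling and diaphorase/resazurin added. Fluorescence read after 20 min at RT, 525/598 nm.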
RE007 growth inh: less growth of the S. pombe RE007 Vpr strain. Potency, µM (top dose mostly 92.2 µM), actives largely listed as inhibitors. S. pombe RE007 Vpr strain, BacTiter-Glo ATP luminescence, 24 h. hit rate 0.21% among 360,000; active = well fitted falling curve with a large enough effect; inconclusive = small, poorly fitted or top-dose-only effect; inactive = no such curve, though single readings can be large or run the other way; note: nearly all actives have a fitted effect of over 50% in size
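Fission yeast RE007 carrying one integrated HIV-1 vpr copy, seeded at OD 0.01 in PMG+AL medium with 23 nL pinned compound. Grown 24 h at 30 degrees; viability read by BacTiter-Glo luminescence after 5 min.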
Shiga toxin inh: inhibitors of Shiga toxin in Vero cells. Vero cells, Shiga toxin protein synthesis inhibition reporter. inhibition, % at 38.7 µM. hit rate 9.2% among 290,000. AID 2315; in the data active = inhibition mostly above about 28%, no sharp cut-off; inactive = mostly below about 43%
TbPYK inhibitor: inhibitors of Trypanosoma brucei pyruvate kinase; Q57TT1; Potency, µM (titrated, usually from 76.8 µM), hits mostly inhibitors; hit rate 0.12% among 410,000; TbPYK enzyme, Kinase-Glo Plus ATP luminescence, 45 min; note: nearly all actives have a fitted effect of over 50% in size
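Luminescence from Kinase-Glo Plus, added after a 45-minute room-temperature reaction, served as the end-point read-out. The enzyme and substrate were preincubated with compound before ADP (130 uM final) initiated turnover. Concentration-effect curves came from normalized qHTS data.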
Cycloheximide cs: counter-screen for Shiga toxin inhibitors: cycloheximide protein synthesis inhibition; cell reporter, cycloheximide protein synthesis inhibition counterscreen; max response, %; hit rate 12% among 300,000; in the data active = max response mostly above about 13%, no sharp cut-off; inactive = mostly below about 14%; note: read at 38.3 µM for the half of the compounds with a filed dose
Of the large screens only hits and unclear results are named; the others gave an inactive call. This excerpt belongs to a sample that is enriched for hits. Unless noted, calls come from the whole dose curve; as a rule, active = well fitted curve in the direction sought with a large enough effect; inconclusive = small, poorly fitted or top-dose-only effect, or another doubt; inactive = no such curve, though single readings can be large; an effect the other way counts as inactive or inconclusive.

Cc1cccc(N=C2NC(=O)/C(=C/c3cccn3C)S2)c1	Shiga toxin inh 52.2, Cycloheximide cs 26.8
O=C(Nc1ccc(N2CCCC2)c(Cl)c1)c1ccccc1[N+](=O)[O-]	Cycloheximide cs 27
CC(c1ccon1)N(C)Cc1cn[nH]c1-c1ccc(-c2ccccc2)cc1 (stereo not drawn)	Shiga toxin inh 73
COc1ccc2c(c1)CCc1c(C(=O)N3CC4(C)CC3CC(C)(C)C4)noc1-2 (stereo not drawn)	none
O=C(NC(=S)Nc1ccccc1N1CCCC1)c1ccco1	FBPA Giardia inh 14.1µM
COc1ccc(/C=C/C(=O)c2ccc(Cl)cc2)c(OC)c1	Shiga toxin inh 80, Cycloheximide cs 43
COc1cccc(CNC(=O)c2ccc3nc(-c4ccccc4)c(-c4ccccc4)nc3c2)c1OC	none (no result: LmPK inhibitor, FBPA Giardia inh, RE007 growth inh, Shiga toxin inh, Cycloheximide cs)
CCc1cc2c(SCC(=O)c3cccs3)ncnc2s1	Cycloheximide cs 16
CS(=O)(=O)Oc1ccc2c(c1)O/C(=C\C=C\c1ccccc1)C2=O	Shiga toxin inh 36.1, Cycloheximide cs 14.6
Cc1cc(SCC(=O)c2ccccc2)nc(C)n1	LmPK inhibitor inconclusive, Shiga toxin inh 117, Cycloheximide cs 32
Cc1cc(C)cc(-n2nnc(-c3nc(-c4ccc5c(c4)OCO5)no3)c2C)c1	none (no result: LmPK inhibitor, FBPA Giardia inh, RE007 growth inh, Shiga toxin inh, Cycloheximide cs)
CCC(=O)N1c2ccc(S(=O)(=O)CCC(=O)NC3CCCC3)cc2CC1C (stereo not drawn)	none
Cc1ccccc1Cn1c(=O)n(CCCCC(=O)NCCc2ccccc2)c(=O)c2ccccc21	none (no result: LmPK inhibitor, FBPA Giardia inh, RE007 growth inh, Shiga toxin inh, Cycloheximide cs)
C=C1CCN(C(Cc2ccccc2)C(=O)O)S(=O)(=O)c2ccccc21 (stereo not drawn)	none (no result: LmPK inhibitor, RE007 growth inh, TbPYK inhibitor)
O=C(OCC1CC(c2ccccc2)=NO1)c1ccc(Br)cc1 (stereo not drawn)	none
Cc1ccc(/C=N/n2cc(-c3ccccc3)[nH]c2=S)s1	LmPK inhibitor inconclusive, Shiga toxin inh 108, TbPYK inhibitor inconclusive, Cycloheximide cs 39
Oc1ccccc1C1=NN(c2ccccc2)C(c2ccc(F)cc2)C1 (stereo not drawn)	none
CCOC(=O)c1ccc(CNC(=O)c2cc(COc3ccccc3SC)on2)o1	Shiga toxin inh 74, Cycloheximide cs 34 (no result: FBPA Giardia inh)
COc1ccc2c(c1OC)C(=O)N(c1cccc(C)c1)C2	LmPK inhibitor 14µM, Shiga toxin inh 49, Cycloheximide cs 41
N#Cc1ccc(C(=O)NC2=NCCS2)cc1	Shiga toxin inh 104, Cycloheximide cs 34
CN(Cc1ccco1)c1ncncc1-c1ccccc1C(F)(F)F	none (no result: LmPK inhibitor, RE007 growth inh, Shiga toxin inh, TbPYK inhibitor, Cycloheximide cs)
CC(C)(C)OC(=O)NS(=O)(=O)Nc1ccccc1Br	none (no result: LmPK inhibitor, RE007 growth inh, TbPYK inhibitor)
NC(=O)c1cc([N+](=O)[O-])ccc1NCc1cccc2ccccc12	none (no result: LmPK inhibitor, FBPA Giardia inh, Shiga toxin inh, Cycloheximide cs)
Cc1cc(C)c(C(=O)COC(=O)c2cccnc2Cl)c(C)c1	Shiga toxin inh 90, Cycloheximide cs 56
Cc1ccccc1Cn1nnc(-c2ccc(F)cc2)n1	Shiga toxin inh 30, Cycloheximide cs 19
O=C(CN1CCCc2ccccc21)N1CCc2ccccc21	Shiga toxin inh 48, Cycloheximide cs 28
O=[N+]([O-])c1ccccc1/C=N\Nc1nccs1	none
CCOc1ccc(-n2ccnc2SCC(=O)Nc2cccc3ccccc23)cc1	none (no result: LmPK inhibitor, FBPA Giardia inh, RE007 growth inh, Shiga toxin inh, Cycloheximide cs)
Cc1oc2ncn(CC(C)C)c(=O)c2c1C(=O)Nc1cc(F)ccc1F	none (no result: LmPK inhibitor, FBPA Giardia inh, RE007 growth inh, Shiga toxin inh, Cycloheximide cs)
[O-]/C(=C(\C(=S)Nc1cccc2ccccc12)[n+]1ccccc1)c1ccc2c(c1)OCCO2	FBPA Giardia inh 9.98µM, Cycloheximide cs 22.2
Cc1ccc(C)c(NC(=O)CSc2nc(=O)n(Cc3ccncc3)c3c2CCC3)c1	none (no result: LmPK inhibitor, FBPA Giardia inh, RE007 growth inh, Shiga toxin inh, Cycloheximide cs)
COc1ccccc1CN1CCC2(CC1)CCN(S(=O)(=O)c1ccccc1)CC2	none (no result: LmPK inhibitor, RE007 growth inh, Shiga toxin inh, Cycloheximide cs)
COC(=O)c1cccnc1-n1c(=O)c2cccnc2n(CC(=O)Nc2ccccc2F)c1=O	none (no result: LmPK inhibitor, FBPA Giardia inh, RE007 growth inh, Shiga toxin inh, Cycloheximide cs)
COC(=O)C1=C(C(=O)OC)[C@@H]2N(Cc3ccccc3)c3ccccc3[C@@]23C[C@@H](C(=O)OC)N(C(=O)c2ccco2)C3=N1	none (no result: RE007 growth inh, Shiga toxin inh, TbPYK inhibitor, Cycloheximide cs)
COc1ccc(CN(C(=O)c2cc3ccccc3oc2=O)C2CCS(=O)(=O)C2)cc1OC (stereo not drawn)	Shiga toxin inh 98, Cycloheximide cs 45 (no result: FBPA Giardia inh)
COc1ccccc1NC(=O)/C=C/c1ccc2c(c1)OCO2	RE007 growth inh inconclusive, Shiga toxin inh 85, Cycloheximide cs 31
Cc1ccc(NC(=O)c2ocnc2C)cc1Cl	Shiga toxin inh 70, Cycloheximide cs 52
CC(=O)c1cccc(NC(=O)COC(=O)c2cccs2)c1	Shiga toxin inh 69.2, Cycloheximide cs 59.0
COc1cc(OC)cc(C(=O)NC2=NCCS2)c1	none
CCCC(=O)Nc1cccc(-c2nc3cc(C)c(C)cc3o2)c1C	none (no result: LmPK inhibitor, FBPA Giardia inh, RE007 growth inh, Shiga toxin inh, Cycloheximide cs)
Cc1nc2nc(-c3ccc(Cl)cc3Cl)nn2c(C)c1CCC(=O)Nc1ccc(F)cc1	none (no result: LmPK inhibitor, FBPA Giardia inh, RE007 growth inh, Shiga toxin inh, Cycloheximide cs)
COc1ccc(-c2csc(-c3cccnc3)n2)cc1C	Shiga toxin inh 90
CC(C)(C)Nc1nc2cc([N+](=O)[O-])ccc2o1	Shiga toxin inh 48, Cycloheximide cs 17
Cc1nc2cncnc2n(C2CC2)c1=O	none (no result: LmPK inhibitor, RE007 growth inh, Shiga toxin inh, TbPYK inhibitor, Cycloheximide cs)
O=C(O)CSc1nnc(-c2ccc3c(c2)OCO3)o1	none
COc1ccc(/C=N/NC(=O)c2ccco2)cc1Cn1nc(C)cc1C	Shiga toxin inh 66.9, Cycloheximide cs 34.3

Bioassay records: PubChem, National Center for Advancing Translational Sciences (NCATS)
